From PubChem BioAssay
HT1080-NT tox = kills 2HG-producing HT-1080-NT fibrosarcoma cells; HT-1080-NT fibrosarcoma viability, CellTiter-Glo ATP luminescence, 48 h; Potency, µM (highest dose often 46.1 µM), without a hit: top-dose activity, negative = less viability, usual class: cytotoxic; actives 1.6% (n = 360,000);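 note: NT is the 2HG producing partner of a matched IDH1 knockdown line; potency is the fitted concentration of half-maximal effect; 0% = DMSO-treated cells and -100% = media-only wells without cells; nearly all actives have a fitted effect of over 55% in size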
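Luminescent CellTiter-Glo readout after 48 hours of compound exposure at 37 degrees C defined viability of HT-1080-NT cells. Activity was normalized to DMSO wells and cell-free media wells; concentration-response curves were fitted and assigned curve classes.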
HT1080 IDH1KD tx = toxicity to HT-1080 IDH1 knockdown cells (counter line) | HT-1080 IDH1 knockdown viability, ATP luminescence, 48 h | Potency, µM (titrated, usually from 46.1 µM), for the others: at the top dose activity, negative = toxicity, actives largely listed as cytotoxic | actives 2% (n = 360,000);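 note: potency is the fitted concentration of half-maximal effect; 0% = DMSO wells and -100% = cell-free medium wells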
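Viability of IDH1-knockdown HT-1080 fibrosarcoma cells was assessed by CellTiter-Glo after 48 h at 37 °C with titrated compound; concentration-effect curves were classified by fit quality and response size.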
KB-V1 cytotox = kills drug-selected multidrug resistant KB-V1 cells; KB-V1 MDR cells viability, CellTiter-Glo, 72 h; Potency, µM (titrated, usually from 46.1 µM), most hits filed as cytotoxic; actives 3.4% (n = 400,000); AID 1347076; note: potency is the fitted concentration of half-maximal effect; nearly all actives have a fitted effect of over 60% in size
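Compound-treated KB-V1 multidrug-resistant cells, 72 h, 37 degrees C; viability by CellTiter-Glo. Fitted qHTS curves give the values.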
IL1B secr inh = inflammasome signaling inhibition, IL-1 beta readout; THP-1 LPS/ATP IL-1B secretion, AlphaLISA, 16 h; stronger effect = lower value; activity change, % at 57.5 µM; actives 4.7% (n = 360,000); in the data active = activity change below about -50%; inconclusive = mostly about -30% to -49%
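THP-1 cells pretreated 1 hr with compounds (up to 57.5 uM final), then stimulated with LPS (250 ng/mL final) plus ATP (1.25 mM final); secreted IL-1B measured by AlphaLISA after 16 hr, decreased signal indicating inhibition.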
KB-3-1 cytotox = kills parental KB-3-1 adenocarcinoma cells. Potency, µM (titrated, usually from 46.1 µM), most hits filed as cytotoxic. actives 1.4% (n = 400,000). KB-3-1 viability, CellTiter-Glo ATP luminescence, 72 h. AID 1347075; note: potency is the fitted concentration of half-maximal effect; nearly all actives have a fitted effect of over 60% in size
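72 h, 37 °C compound treatment of KB-3-1 parental cells; CellTiter-Glo added, 10 min, luminescence read. Data corrected against DMSO-only plates and normalized before curve fitting.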
* = called active by the depositor; i = inactive; u = inconclusive; x = not tested or not shown; [ ] = another dose, or the depositor's remark. Shown are actives, neighbours in structure and some others; about 8.8% of the full set was active somewhere. Unless noted, calls come from the whole dose curve; as a rule, active = well fitted curve in the direction sought with a large enough effect; inconclusive = small, poorly fitted or top-dose-only effect, or another doubt; inactive = no such curve, though single readings can be large; an effect the other way counts as inactive or inconclusive. Unless noted, % is set by controls: 0 for no effect and ±100 for the full control effect.

SMILES	HT1080-NT tox	HT1080 IDH1KD tx	KB-V1 cytotox	IL1B secr inh	KB-3-1 cytotox
CCCNC(=O)C1(C)CCN(Cc2ccc(C)c3ccccc23)C1 (stereo not drawn)	-15%	-13%	u	-7	i
Cc1cc(Br)ccc1OCC(=O)NNC(=O)c1cnccn1	-30%	u	i	6	i
COC(=O)[C@]12CCCCC=C1N(Cc1ccc3c(c1)OCO3)C(=O)[C@H](CC(=O)N1CCSCC1)C2	4%	3%	u	0	i
NC(=O)c1ccc(NC(=O)CSc2cn(CC(=O)N3CCOCC3)c3ccccc23)cc1	5%	11%	i	1	i
Fc1ccc2c(c1)Sc1ccc(Cl)cc1CC2N1CCN(CCC2OCCO2)CC1 (stereo not drawn)	u	u	i	-75*	u
O=C(OC1C2CCC1C1CN(CCc3ccccc3)CC12)c1ccccc1 (stereo not drawn)	-11%	-18%	i	-67*	i
O=C1NC[C@@H](CCCCN2CCN(CCC3CCCCC3)C(=O)C2=O)N(CCC2CCCCC2)C1=O	27%	19%	i	-4	i
CCc1nc2ccc(C(=O)N(C)C(C)C)cn2c1N(CCC(C)C)CCN(C)C	2%	3%	i	-4	i
COc1cnc(-c2ccccn2)nc1N(C)C	u	5.8µM*	21µM*	-58*	u
O=C(CCNC(=O)c1ccc(Br)cc1)NC1CCCCCC1	0%	-15%	16µM*	2	i
Cc1cccc2c1NC(=O)C2(c1ccc(O)cc1)c1ccc(O)cc1	0.0082µM*	0.0082µM*	i	u	i
CC(C)NC(=O)c1ccc2c(c1)N(Cc1ccccc1)C(=O)C(C)(C)O2	1%	10%	i	-52*	i
Cn1c(SCc2ccc(Cl)cc2)nnc1-c1ccc2nonc2c1	4%	3%	i	-6	i
Nc1ccn([C@@H]2O[C@H](C(=O)NCc3ccc4c(c3)OCO4)[C@@H](O)[C@H]2O)c(=O)n1	-5%	-2%	i	-18	i
Cc1ccc(N=Cc2cccc(O)c2O)c(C)c1	x	x	i	x	i
CCSc1ccc(-c2cc(NC=O)c3ncc(-c4cccc(C(=O)NCCN(C)C)c4)n3c2)cc1	18µM*	u	i	-108*	u
O=C(Cc1cccc(F)c1)N1CCOCC1	13%	2%	i	0	i
CC(=O)Nc1cc(-c2ccccc2CN(C)C)cn2c(-c3ccc(C(C)=O)cc3)cnc12	18µM*	u	u	68	u
COc1ccc(NC(=O)C(CC(C)C)NS(=O)(=O)c2ccc3c(c2)oc(=O)n3C)cc1Cl (stereo not drawn)	x	x	i	x	i
S=c1[nH]c2ccc(Cl)cc2[nH]1	-2%	2%	18µM*	25	i
O=C(N/N=C/c1ccccc1O)c1cccc(C(F)(F)F)c1	u	2.6µM*	u	71	u
CCOC(=O)C1=C(COC(=O)c2ccc(Br)c(S(=O)(=O)N3CCOCC3)c2)NC(=O)NC1C (stereo not drawn)	-7%	-7%	i	-18	i
CCCCCCn1cnc2c(oc3nc4c(cc32)CCCC4)c1=O	-3%	2%	u	-29	i
O=C(CN1CCC(n2nnc3cc(C(F)(F)F)ccc32)CC1)Nc1ccc2c(c1)OCCO2	-24%	u	i	-9	i
Cc1ccc(-n2nnnc2-c2cccnc2)cc1	-7%	3%	i	0	i
SMILES	HT1080-NT tox	HT1080 IDH1KD tx	KB-V1 cytotox	IL1B secr inh	KB-3-1 cytotox
CCCC(=O)N1CCN(c2ccc(NC(=O)c3ccc([N+](=O)[O-])o3)cc2)CC1	13µM*	6.5µM*	u	-109*	i
CCOC(=O)C1=C(O)/C(=C/c2cn(CC(=O)N3CCCC3)c3ccccc23)SC1=Nc1ccccc1	-1%	5%	i	u	15µM*
COc1cccc(Nc2sc(C(=O)c3ccc4c(c3)OCO4)c(N)c2S(=O)(=O)c2ccccc2)c1	x	x	u	x	i
C[N+](C)(C)CCC(=O)N1C/C(=C/c2ccccc2)C(=O)/C(=C\c2ccccc2)C1	u	4.1µM*	10µM*	-98*	u
Cc1cccc(C)c1NC(=O)CN(C)C(=O)c1ccc2nc[nH]c2c1	2%	-1%	i	6	i
CN1CCc2nc3sc(C(=O)Nc4cccc(C#N)c4)c(N)c3cc2C1	x	x	i	x	i
O=C(NCCc1nc2ccccc2n1CCO)C1CCCCC1	x	x	i	x	u
COc1ccc(NCc2nnc(SCC(=O)Nc3nc(-c4ccccc4)cs3)n2-c2ccccc2)cc1	-9%	-12%	i	46	13µM*
CC(Sc1ccc(S(=O)(=O)N2CCN(C)CC2)cn1)C(=O)Nc1cccc(Cl)c1Cl (stereo not drawn)	-4%	-20%	i	0	u
Cc1ccc(/C(O)=C2/C(=O)C(=O)N(CC(=O)O)C2c2ccc([N+](=O)[O-])cc2)cc1 (stereo not drawn)	20%	7%	i	-13	i
COc1cc(C(C)=O)ccc1OCC(O)CN1CCN(c2ccccn2)CC1 (stereo not drawn)	0%	10%	i	-56*	i
CCOC(=O)c1c(C)n(C)c2cc(Br)c(O)c(O)c12	-8%	-1%	i	0	i
Clc1ccc2ccc3cccnc3c2n1	-1%	3%	i	-6	i
CSc1ccc2c(c1)C(N1CCN(C)CC1)Cc1ccc(F)cc1S2 (stereo not drawn)	u	u	i	-56*	i
Cc1c(NC(=O)C(C)N(c2ccccc2)S(C)(=O)=O)c(=O)n(-c2ccccc2)n1C (stereo not drawn)	12%	14%	i	28	i
C=C(C)COc1ccc(-c2n[nH]c(C)c2Oc2ccccc2OC)c(O)c1	u	u	u	-30	u
Cc1c(Nc2cc(Cl)c3nonc3c2[N+](=O)[O-])c(=O)n(-c2ccccc2)n1C	3.7µM*	u	i	-105*	u
Cc1c(CNC(=O)c2nn3c(c2Cl)NC(c2ccccc2)CC3C(F)(F)F)cnn1C (stereo not drawn)	-6%	6%	21µM*	14	i
O=C1C2CC=CCC2C(=O)N1c1ccc(NCCc2ccc(Cl)cc2)c([N+](=O)[O-])c1 (stereo not drawn)	14%	15%	i	-15	i
COc1ccc(C(=O)N/N=C(\C)c2ccccn2)cc1OC	-27%	10µM*	2.3µM*	-79*	u
O=C1NC(c2ccccc2)=C(c2ccccc2)C1=O	18%	20%	i	12	i
